# Sampled rows, rich in hits. Any-hit rate of the full collection: about 3.6%.
# PHOSPHO1 inh: PHOSPHO1 (human) inhibition | Q8TCT1 | inhibition, % at 13.3 µM | recombinant PHOSPHO1, absorbance phosphatase assay | 290,000 compounds, 1.1% hits; in the data active = inhibition above about 60%
# MITF act: MITF TRPM1 promoter activation in melanoma cells; SK-MEL-5 TRPM1-promoter luciferase, 24 h; % of positive control, neutral wells = 0; activation, % at 12.5 µM; 300,000 compounds, 0.75% hits; AID 588334;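 active = mean activation of at least 80% with every replicate also reaching 80%; inconclusive = mean reaches 80% but some replicate falls short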;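 note: 0% = neutral control wells and 100% = parthenolide positive control wells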
# Wnt bcat act: activates Wnt/beta-catenin signaling in a reporter cell assay; activation, % at 9.35 µM; 300,000 compounds, 1.2% hits; AID 743398; activator, plate reader; in the data active = activation above about 30%, passing the limit was not always enough; inconclusive = no clear call, values can overlap the other calls;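 note: 0% = neutral control wells and 100% = positive control wells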
# esBAF inh: SWI/SNF esBAF complex inhibition; reporter increase, % at 12.5 µM; mouse ES cells, Bmi1-luciferase knock-in reporter, 24 h; 100% = twice the neutral-well signal; 350,000 compounds, 2% hits; AID 602393; in the data active = activation above about 40%; inconclusive = no clear call, values can overlap the other calls;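 note: 0% = median of the plate's neutral control wells and 100% = double that signal; a rise in the Bmi1 reporter signal indicates esBAF inhibition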
# A3G deaminase: inhibitors of human APOBEC3G DNA deaminase; Q9HC16; inhibition, % at 20 µM; 330,000 compounds, 0.28% hits; recombinant A3G, ssDNA deamination FAM/TAMRA fluorescence;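 active = inhibition of at least 40% at 20 µM, with no more than 30% in the related APOBEC3A deaminase screen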;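 note: plate controls were DMSO wells with A3G for no effect and wells lacking A3G enzyme for full effect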
# Target sequence (Q9HC16 whole entry, looked up): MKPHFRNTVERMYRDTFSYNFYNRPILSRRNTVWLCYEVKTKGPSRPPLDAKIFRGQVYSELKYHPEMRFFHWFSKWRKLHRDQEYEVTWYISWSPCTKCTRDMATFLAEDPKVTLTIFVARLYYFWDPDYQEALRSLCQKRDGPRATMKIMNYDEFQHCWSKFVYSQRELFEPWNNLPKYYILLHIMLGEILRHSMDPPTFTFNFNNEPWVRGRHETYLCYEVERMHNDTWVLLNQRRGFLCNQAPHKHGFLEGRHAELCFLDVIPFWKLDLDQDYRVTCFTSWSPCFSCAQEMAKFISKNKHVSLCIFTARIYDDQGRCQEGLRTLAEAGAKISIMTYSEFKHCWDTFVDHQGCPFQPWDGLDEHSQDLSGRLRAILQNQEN
# A3A deaminase: human APOBEC3A DNA deaminase inhibition; inhibition, % at 20 µM; recombinant A3A, FAM/TAMRA ssDNA deamination fluorescence; P31941; 330,000 compounds, 0.41% hits;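 active = at least 40% inhibition at 20 µM here, with at most 30% in a related deaminase screen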;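 note: plate controls were A3A with DMSO for no effect and wells lacking A3A enzyme for full effect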
# Target sequence (P31941 whole entry, looked up): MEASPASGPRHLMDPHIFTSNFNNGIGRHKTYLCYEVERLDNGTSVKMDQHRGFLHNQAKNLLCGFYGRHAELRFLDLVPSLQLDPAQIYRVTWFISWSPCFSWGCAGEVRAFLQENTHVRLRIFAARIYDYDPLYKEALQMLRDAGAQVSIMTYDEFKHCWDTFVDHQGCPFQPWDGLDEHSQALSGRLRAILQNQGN
# Active calls of the source: *; ? = inconclusive; . = no result given.
SMILES,PHOSPHO1 inh,MITF act,Wnt bcat act,esBAF inh,A3G deaminase,A3A deaminase
O=C(N/N=C/c1cc(Br)c(O)c(Br)c1O)c1ccc2c(c1)OCCO2,18,31,9,43*,6,9
CCC(=O)N(C)C[C@H]1Oc2cc(-c3ccc(C#N)cc3)ccc2S(=O)(=O)N([C@H](C)CO)C[C@@H]1C,.,.,.,4,.,.
Cc1ccccc1C(=O)c1cccn1CC(=O)NCc1cccc(Cl)c1,9,39,5,64*,2,1
CN(c1cccc(NC(=O)Nc2cccc(Cl)c2)c1)S(C)(=O)=O,22,.,-3,54*,-2,-1
O=C(C[C@H]1C[C@H]2c3cc(NC(=O)CC4CC4)ccc3O[C@H]2[C@H](CO)O1)NCCN1CCCCC1,.,.,.,2,.,.
O=C1CCC(C(=O)N2CCCCO2)CN1CCc1ccccc1 (stereo not given),-22,66,28,51*,-1,2
COc1ccc(/C(N)=N/OC(=O)c2cccs2)cc1OC,12,84*,8,.,-9,-1
N#C/C(=C\c1cccs1)C(=O)Nc1nccs1,21,?,56*,119*,9,4
Cc1ccc(C(=O)Nc2ccc(C(F)(F)F)n(C)c2=O)cc1,24,23,54*,.,-5,1
C=C(C)C1CC=C(C)/C(=N/NC(=O)c2ccoc2C)C1 (stereo not given),0,29,.,73*,-3,3
CN(/N=C/c1ccc(Cl)cc1Cl)c1ncc(Cl)cc1C(F)(F)F,43,-10,11,5,-6,1
Cc1cc(N2CCCCC2)nc2ccc(NC(=O)CCC(=O)NCCC(C)C)cc12,-3,.,43*,74*,-2,3
CC(C)NC(=O)N(C)C[C@H]1Oc2ncc(C#Cc3ccncc3)cc2C(=O)N([C@H](C)CO)C[C@H]1C,.,.,.,0,.,.
COc1ccc(-c2c(C)nn3c(NC4CCCC4)cc(C)nc23)cc1OC,20,-18,1,12,-8,-6
N/C(=N\OC(=O)c1ccc2c(c1)OCO2)c1cccnc1,16,77,62*,.,-7,-5
O=C(Nc1ccc(Cl)c(S(=O)(=O)N2CCOCC2)c1)c1cc2ccccc2oc1=O,.,27,3,82*,-7,-2
CN(C)/C=C/C(=O)c1ccc(Cl)cc1,20,.,2,21,-1,1
CC1CC(C)CN(CCCNC(=O)c2ccc3nc(N4CCOCC4)sc3c2)C1 (stereo not given),31,.,0,-1,-4,2
Cn1c(O)c(C=Nc2ccc(Br)cc2)sc1=O,8,68,60*,.,-2,7
COCC(=O)n1nc(-c2ccccc2)nc1NCc1ccc(N(C)C)cc1,-30,46,10,50*,-6,-8
O=[N+]([O-])c1ccccc1/C=C/C=N/n1c(-c2ccccc2)n[nH]c1=S,-17,-6,3,.,6,-4
Cc1ccc(C(=O)Nc2ccc(S(=O)(=O)N3CCOCC3)cc2)cc1Br,.,.,41*,.,0,-3
Cc1c(C(=O)Nc2ccccc2N2CCOCC2)sc2nc3n(c(=O)c12)CCC3,-2,.,.,.,.,.
Cc1ccc2sc(-c3ccc(NC(=O)CCN4C(=O)c5ccccc5C4=O)cc3)nc2c1,9,.,73*,.,-7,-1
N#C[C@@H]1[C@H](c2ccc(-c3cccc(F)c3)cc2)[C@H](CO)N1C(=O)c1cccnc1,.,.,.,17,.,.
SMILES,PHOSPHO1 inh,MITF act,Wnt bcat act,esBAF inh,A3G deaminase,A3A deaminase
CN(C)S(=O)(=O)c1ccc(NC(=O)c2ccccn2)cc1,18,?,2,14,-7,15
Cc1ccc2c(COC(=O)c3n[nH]c4ccccc34)cc(=O)oc2c1,-36,.,.,69*,-5,3
Clc1cc(Cl)c2nc(N3CCCC3)sc2c1,.,29,36*,.,-8,0
S=c1[nH]nc(-c2ccco2)n1/N=C/C=C/c1ccco1,69*,-14,.,.,73,63
S=c1[nH]nc(COc2ccccc2)n1/N=C/C=C/c1ccccc1,24,5,-3,.,-6,-3
COc1ccccc1-c1nc(-c2ccncc2)no1,35,.,61*,5,-9,-5
CN(C)c1ccc(NC(=O)Nc2cccc(Cl)c2)cc1,93*,31,.,54*,-2,-3
CCC(=O)N1CCc2cc(-c3csc(NC(=O)c4ccco4)n3)ccc21,11,62,5,45*,-5,-5
Cc1ccc(CNC(=O)Nc2cccs2)cc1,9,37,.,54*,-2,-2
COc1ccc(CN(C)C[C@H]2OCCCC[C@H](C)Oc3ccc(NC(=O)CCCN(C)C)cc3C(=O)N([C@@H](C)CO)C[C@@H]2C)cc1,.,.,.,6,.,.
O=C(C1CCCCC1)N1C[C@@H]2[C@H](c3ccccc31)[C@@H](CO)N2C(=O)c1ccccc1F,.,.,.,1,.,.
COc1ccc(CC(=O)Nc2ccc(-c3cn4ccc(C)cc4n3)cc2)cc1,17,-6,.,58*,-1,-1
COCCNC(=O)COCc1cc(-c2ccc3c(c2)OCO3)on1,29,3,3,4,-5,0
S=c1[nH]nc(COc2ccc(Cl)cc2)o1,103*,-4,-3,-6,-4,-6
COCC(=O)Nc1ccc2c(c1)C(=O)N(C)C[C@H](OC)[C@@H](C)CN(Cc1ccncc1)[C@H](C)CO2,.,.,.,-5,.,.
O=C(C[C@@H]1CC[C@@H](NC(=O)CCN2CCCCC2)[C@H](CO)O1)Nc1nccs1,.,.,.,-1,.,.
CCCNC(=O)Nc1ccc2c(c1)C(=O)N(C)[C@@H]1CC[C@@H](CC(=O)NCC3CCCCC3)O[C@@H]1CO2,.,.,.,3,.,.
Cc1cccc(C)c1N1C(=O)CC(N(O)c2ccccc2)C1=O (stereo not given),-18,10,-6,-4,3,7
CCCNC(=O)C[C@@H]1CC[C@@H]2[C@H](COc3ccc(NC(=O)NC(C)C)cc3C(=O)N2C)O1,.,.,.,-6,.,.
C[C@@H]1CCCCO[C@H](CN(C)Cc2ccc(C(=O)O)cc2)[C@H](C)CN([C@@H](C)CO)C(=O)c2cc(N(C)C)ccc2O1,.,.,.,1,.,.
Cc1ccc(-c2cc(C(=O)N3CCN(c4ncccn4)CC3)c3ccccc3n2)cc1,69*,8,21,.,-1,12
CCN(CC(=O)Nc1cc(Cl)ccc1C)C(=O)c1ccc(=O)n(Cc2ccccc2)n1,62*,-5,-3,-6,0,4
Cc1ccc(C)c(S(=O)(=O)NC(C)C(=O)Nc2ccc(-c3nc4ccccc4s3)cc2)c1 (stereo not given),58,50,13,52*,-3,1
O=C(O)c1cccc(-c2csc(C(O)c3ccc(F)c(F)c3)n2)c1 (stereo not given),.,.,19,44*,.,.
C[C@@H]1CN([C@H](C)CO)C(=O)c2cc(NC(=O)CCC(F)(F)F)ccc2O[C@@H](C)CCCCO[C@H]1CN(C)Cc1ccncc1,.,.,.,-7,.,.
CCC(=O)Nc1ccc2c(c1)C(=O)N(C)C[C@H](OC)[C@H](C)CN(Cc1ccccn1)[C@@H](C)CO2,.,.,.,-1,.,.

# Screens: PubChem BioAssay, several laboratories
